Shown are actives, neighbours in structure and some others; about 1.2% of the full set was active somewhere.
CCT chaperon mod = modulators of cytosolic chaperonin (CCT/TRiC) activity; purified chaperonin ATPase assay, HTRF ADP detection, 30 min; activity change, % (no concentration beside the values), hits read low; 360,000 compounds, 0.3% hits; in the data active = activity change below about -30%
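Nucleotide hydrolysis assay: TRiC at 20–40 nM final (set by batch activity) with 10 uM ATP, 30 min at 37 °C, in presence of 76 uM compound. Detection by competitive ADP HTRF, 30 min ambient.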
Six1-Eya2 blk = inhibitors of human Six1/Eya2 interaction. Q15475+O00167. AID 651725. AlphaScreen GST-Six1/His-Eya2 binding, biochemical; hits give low values. 360,000 compounds, 0.56% hits. activity change, % (no concentration beside the values)
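Six1/Eya2 binding was read as AlphaScreen signal after compounds were pinned into GST-Six1 plus His-tagged Eya2 (5X stock 250/500 nM) in pH 8.0 Tris/NaCl/TCEP buffer, beads added, then incubated 1 h, 37 C, dark.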
CtBP-E1A blk = blocks the CtBP interaction with E1A. 340,000 compounds, 0.49% hits. AID 651724. AlphaScreen GST-E1A/His-CtBP binding, 1536-well; hits give low values. activity change, % (no concentration beside the values)
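Homogeneous bead-based format: GST-tagged E1A captured on glutathione donor beads, His-tagged CtBP on nickel acceptor beads; compounds precede bead addition by 2 h at 37 °C.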
pAkt inh = blocks phosphorylation of Akt | 360,000 compounds, 0.32% hits | activity change, % for hits at 50 µM | Neuro2A IGF-stimulated pAkt S473 HTRF, 20 min; hits give low values; in the data active = activity change below about -80%; inconclusive = mostly about -51% to -80%
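Single-point screen (50 µM final compound) in Neuro2A cells stimulated 20 min with 6 nM IGF at 37 deg C. After lysis, Ser473-phosphorylated Akt read by HTRF (ex 330 nm, em 615/665 nm) as the 665/615 ratio.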
Numbers stand for hits; . = inactive; ? = inconclusive; / = no result given. Cut-off read from the data, not from the text of the source, unless noted: active = activity change below about -65%; inconclusive = mostly about -30% to -63%; inactive = weaker than that.

SMILES	CCT chaperon mod	Six1-Eya2 blk	CtBP-E1A blk	pAkt inh
CCn1ccc(C(=O)NC2C(=O)N3C(C(=O)O)=C(C)CSC23)n1 (stereo not given)	.	.	.	.
CCc1nc2ccc(C(=O)N3CCN(C(C)=O)CC3)cn2c1N(C)C(=O)c1cccc(OC)c1	.	.	.	.
O=C(CSc1ccc(-c2ccco2)nn1)NCc1ccc(Cl)cc1	.	.	.	.
COc1ccc(C(=O)Nc2ccnn2C2CCN(Cc3cnn(C)c3)CC2)cc1	.	.	.	.
O=C(CCS(=O)(=O)c1ccc(Br)s1)NCc1cccs1	.	.	.	-82%
O=C(O)c1cccc(-n2cccc2/C=C2/NC(=O)N(c3ccc(Cl)cc3)C2=O)c1	.	-76	?	.
O=C(CSc1nc2ccccc2nc1SCC(=O)N1CCOCC1)N1CCOCC1	.	.	.	/
CCOC(=O)c1c(C)[nH]c(C(=O)N/N=C\c2ccccc2O)c1C	.	-65	.	.
Cc1cc(C(=O)O)ccc1-c1ccc(/C=C2\NC(=O)N(Cc3ccccc3Cl)C2=O)o1	.	.	.	.
c1ccc(-c2nc(N3CCOCC3)c3ccccc3n2)nc1	.	?	?	.
COc1ccc(N=Nc2ccc3ccccc3c2)c(O)c1	.	?	/	.
O=C(CSc1cccc[n+]1[O-])c1ccccc1Br	.	.	.	.
COc1ccc(OC)c(NC(=O)COC(=O)c2ccc(OC)c(S(=O)(=O)N3CCOCC3)c2)c1	.	.	/	.
O=C(Nc1ccc(F)cc1)C(c1cc2ccccc2o1)N1CCN(CC(=O)N2CCCC2)CC1 (stereo not given)	/	.	.	.
COc1ccccc1C1(O)CCN(CC(=O)Nc2nc(-c3ccccc3)cs2)CC1	-45.6	.	.	.
CCOC(=O)c1c(C2COc3ccccc3O2)csc1NC(=O)c1ccccc1 (stereo not given)	.	.	.	.
COc1cccc(/C=N/NC(=O)c2cc(-c3cccn3C)n[nH]2)c1O	.	-90	-90	.
Sc1oc(-c2ccccc2)cc1C=Nc1ccccc1	.	-71	-73	.
Cc1cc(C(=O)CSc2cccc[n+]2[O-])c(C)n1-c1ccccc1	-38	.	.	.
Cc1ccc(OCc2cnc(Cl)s2)c(C)c1	.	.	.	.
CC(C)CC(N)c1csc(Nc2ccc(C(F)(F)F)cn2)n1 (stereo not given)	.	.	?	.
O=C(c1cccs1)N1CCC(c2nc3c(nnn3Cc3cccc(Cl)c3)c(=O)[nH]2)CC1	.	-68	.	.
CCC1CCCCN1C(=O)C(=O)c1cn(CC(=O)N(CC)CC)c2ccccc12 (stereo not given)	.	.	.	.
CCC(=O)NC(c1ccc(OC)c(OC)c1)c1cc(Cl)c2cccnc2c1O (stereo not given)	.	-81.7	-85.1	.
COc1cccc(CNC(=O)CSc2ccc(-c3ccco3)nn2)c1	.	.	.	.
SMILES	CCT chaperon mod	Six1-Eya2 blk	CtBP-E1A blk	pAkt inh
CC1(C)CC2(CCO1)OC(=O)CC2C(=O)Nc1cccc2ccccc12 (stereo not given)	.	.	.	-88%
CC1(C(=O)NS(=O)(=O)C2CC2)CCCN(C(=O)c2ccc3ccccc3c2)C1 (stereo not given)	.	.	.	.
COc1cccc(CNC(=O)CSc2ccc(-c3ccccn3)nn2)c1	.	-65	-74	.
COC(=O)c1c(NC(=O)C2CC2)sc(C(=O)Nc2ccccc2)c1C	.	.	/	.
COc1ccc(C(NC(C)=O)c2cc(Cl)c3cccnc3c2O)cc1OC (stereo not given)	.	?	?	.
Cc1ccn2c(Nc3ccccc3C)c(-c3ccccn3)nc2c1	.	-82	-93	.
C[C@H]1NC(=O)[C@]2(C)[C@@H](c3ccccc3)[C@H]3COc4ccccc4[C@H]3N2C1=O	.	.	.	.
CC(=O)Nc1ccc(OCCOc2ccc(NC(C)=O)cc2)cc1	.	.	/	.
COc1cc(/C=N/NC(=O)CCN2CCN(Cc3ccccc3)CC2)cc(OC)c1OC	.	.	.	.
CCN(CC)C(=O)C[n+]1cccc(C(N)=O)c1	.	.	.	.
COc1cc(/C=C/C(=O)OCC(=O)N2CCN(S(=O)(=O)c3ccc(C)cc3C)CC2)ccc1OC(F)F	.	.	-86	.
O=C1C=CC(=O)c2c(O)c(N3CCN(CCOCCO)CC3)c(Br)c(O)c21	.	-69	.	.
CN(C(=O)CCN1C(=O)c2ccccc2C1=O)c1ccccc1	.	.	/	.
CCCC(=O)NC(c1ccc2c(c1)OCO2)c1cc(Cl)c2cccnc2c1O (stereo not given)	.	-76.9	-77.6	.
COc1cc(/C=N/NC(=O)c2cc(-c3cccn3C)n[nH]2)cc(OC)c1OC	.	-67	-75	.
CC(C)CN(C(=O)CSc1nc2ccccc2o1)c1c(N)n(Cc2ccccc2)c(=O)[nH]c1=O	.	.	.	.
CCOC(=O)c1ccc(N2C(=O)CC(N3CCN(Cc4ccccc4)CC3)C2=O)cc1 (stereo not given)	.	.	.	.
O=C1C=CC(=O)c2c(O)c(N3CCN(CCO)CC3)c(Cl)c(O)c21	.	?	.	.
COc1cc2[nH]c(=S)nc(NC3CCCCCC3)c2cc1OC	.	-71	-67	.
O=[N+]([O-])c1ccccc1/C=C\C=N\N1CCN(c2ccccc2)CC1	.	-66.5	.	.
Cc1ccc(S(=O)(=O)NC(=O)NCc2ccc3c(c2)OCO3)cc1	.	.	.	-111%
Cc1ccc(S(=O)(=O)N2CCN(C(=O)COC(=O)/C=C/c3ccc(F)cc3)CC2)c(C)c1	.	.	.	.
CCOC(=O)c1nc(Nc2ccc(C(=O)O)cc2)c2ccccc2n1	.	?	?	.
COc1ccc(-c2nnc(SCC(=O)NCCc3ccccc3)o2)cc1	.	.	.	-124%
O=C1C(NS(=O)(=O)c2ccccc2)=C(N2CCN(c3ccc(F)cc3)CC2)C(=O)c2ccccc21	.	-77.1	-87.6	.
SMILES	CCT chaperon mod	Six1-Eya2 blk	CtBP-E1A blk	pAkt inh
Cc1cccc(C)c1-n1nnnc1C1c2ccccc2C(=O)N1CCCN1CCOCC1 (stereo not given)	.	.	.	.
CCCN1C(=O)c2ccccc2NC1c1ccc(OC)cc1O (stereo not given)	-86	.	.	.
Cc1cccc(-n2c(O)c(/C=N/NC(=O)c3ccccc3Cl)c3ccccc3c2=O)n1	-46.4	.	.	.
CC(C)CC(N)c1csc(Nc2ccccn2)n1 (stereo not given)	.	-83	-89	.
CCOC(=O)c1c(C)[nH]c(C(=O)N/N=C/c2cc([N+](=O)[O-])ccc2O)c1C	.	?	?	.
CCOC(=O)c1ccc(N2C(=O)CC(N3CCC(Nc4ccc(F)cc4)CC3)C2=O)cc1 (stereo not given)	-65	.	.	.
CCN(CC)c1ccc(C(NC(=O)C(C)C)c2ccc3cccnc3c2O)cc1 (stereo not given)	.	-72	?	.
COc1ccc(C(=O)Nc2ccnn2C2CCN(Cc3ccccn3)CC2)cc1	-35	.	.	.
Cn1c(CCN2CCCCC2)nc2cc(NC(=O)COc3ccccc3)ccc21	.	.	.	.
Cc1nnc(SCC(=O)N2CCOCC2)c2ccccc12	.	.	.	-114.7%
On1cnnc1-c1ccccc1	.	.	.	-91%
CSc1nc(-c2ccccc2)nn1S(=O)(=O)c1ccccc1	-50	.	.	.

Screens (PubChem BioAssay)
